Results on 21 molecules are retold here after PubChem BioAssay (NCI).

Experiment [1] in a line: NCI Yeast Anticancer Drug Screen. Data for the rad50 strain (AID 155).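 Also: 0% = growth of vehicle-only cultures of the same strain.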 As to conditions: S. cerevisiae rad50 strain growth inhibition; at 50.0 µM; stronger effect = higher value. In outline: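 Yeast carrying a defined DNA repair defect were exposed to test compounds, and growth was compared with vehicle-treated controls to give percent inhibition.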
Experiment [2] is described as follows: NCI Yeast Anticancer Drug Screen. Data for the mec2-1 strain (AID 157). The settings on record: S. cerevisiae mec2-1 strain, at 50.0 µM, stronger effect = higher value. In outline: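 Vehicle-treated cultures served as reference for growth inhibition of compound-exposed mec2-1 yeast.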
Experiment [3] is described as follows: NCI Yeast Anticancer Drug Screen. Data for the sgs1 mgt1 strain (AID 161).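 Also: 0% = growth of cultures given vehicle only.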 As to conditions: S. cerevisiae sgs1 mgt1 strain, at 50.0 µM, stronger effect = higher value. In outline: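 Inhibition of yeast growth, normalised to vehicle-treated controls, is reported for a strain bearing genetic alterations in DNA damage repair.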
The nature of experiment [4]: NCI Yeast Anticancer Drug Screen. Data for the cln2 rad14 strain (AID 165).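 Also: 0% = growth equal to vehicle treated cultures.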 The settings on record: S. cerevisiae cln2 rad14 strain, at 50.0 µM, stronger effect = higher value. The procedure, abridged:
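Each compound was tested on cln2 rad14 yeast. Inhibition of growth was calculated against vehicle-exposed controls.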

A short description of experiment [5]: NCI Yeast Anticancer Drug Screen. Data for the bub3 strain (AID 167). The settings on record: S. cerevisiae bub3 mutant strain, at 50.0 µM, stronger effect = higher value. In outline: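 Compounds were applied to a genetically altered yeast strain carrying a cell-cycle control defect. Growth inhibition was scored against vehicle-treated controls.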
The nature of experiment [6]: NCI Yeast Anticancer Drug Screen. Data for the mlh1 rad18 strain (AID 175). The settings on record: S. cerevisiae mlh1 rad18 strain growth inhibition; at 50.0 µM; stronger effect = higher value. In outline:
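Vehicle-treated cultures served as the reference for growth inhibition in a yeast strain carrying DNA damage repair alterations exposed to each compound.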

The panel holds about 79,000 compounds, 15% with a hit somewhere; the sample as a whole holds those more often. A number with no mark means an inactive call. The source made the active and inactive calls. Rule as the data show it: active = growth inhibition above about 70%; inactive = the rest.

With `CC(C)Oc1ccc(C(N)=S)c2ccccc12`, the growth inhibition in experiment [1] was -0.55%; in experiment [2], 4.75%; in experiment [3], -0.85%; in experiment [4] it was -29.1%; in experiment [5] it was -1%; in experiment [6], 14.1%.
Regarding `Nc1c(Cl)cccc1C(=O)c1ccccc1C(=O)O`, the growth inhibition was -9.8% in experiment [1]; 4.8% in experiment [2]; 5.4% in experiment [3]; -14.8% in experiment [4]; 1% in experiment [5]; -3.15% in experiment [6].
Consider `CCCCCCCCCCC(CCCCCCCCCC)C1CCCC1`, for which the growth inhibition in experiment [1] was -12.3%; in experiment [2], 16.1%; in experiment [3] it was 0.7%; in experiment [4], -14.6%; in experiment [5] it was -12.8%; in experiment [6] it was -12.9%.
Regarding `Cc1c(Cl)c2ccc(N(C)C)cc2[nH]c1=O`, the growth inhibition is -2.9% in experiment [1]; 0.45% in experiment [2]; -0.1% in experiment [3]; -6.35% in experiment [4]; 11.2% in experiment [5]; 7.65% in experiment [6].
`O=C(NNC(=O)c1ccc2ccccc2n1)c1ccc2ccccc2n1`: the growth inhibition in experiment [1] was 5.2%; in experiment [2], 2.45%; in experiment [3], 12.3%; in experiment [4], 9.8%; in experiment [5], 0.2%; in experiment [6], 16.6%.
Regarding `CC(=O)OCc1cc2c(cc1CNCc1ccccc1)OCO2`, the growth inhibition in experiment [1] was 12.5%; in experiment [2] it was -2.15%; in experiment [3] it was 7.25%; in experiment [4] it was -31.4%; in experiment [5] it was 5%; in experiment [6], 7.25%.
Consider `CN(C)Cc1cc(C(=O)/C=C/c2ccc(Cl)cc2Cl)cc(CN(C)C)c1O`, for which the growth inhibition in experiment [1] was 6.4%; in experiment [2], -12.8%; in experiment [3], 8.55%; in experiment [4], -51.4%; in experiment [5] it was 8.85%; in experiment [6], 13.8%.
Take `O=C(Nc1ccc(Br)cc1)OCC1CC2C=CC1C2` (stereo unspecified): the growth inhibition is 43.5% in experiment [1]; 70.8% (active) in experiment [2]; 79.9% (active) in experiment [3]; 42% in experiment [4]; 33.9% in experiment [5]; 47.4% in experiment [6].
For `CCO/C(Cc1ccc(Cl)cc1)=N/NC(N)=S`, the growth inhibition in experiment [1] was 39.6%; in experiment [2] it was 2%; in experiment [3], 24.9%; in experiment [4], 24.1%; in experiment [5], 21.2%; in experiment [6] it was -15.5%.
On to `O=Cc1cc(N=Nc2ccc(S(=O)(=O)O)cc2)ccc1O`, for which the growth inhibition is 5.8% in experiment [1]; -35.5% in experiment [2]; -1.45% in experiment [3]; 14.9% in experiment [4]; -17.6% in experiment [5]; 3.6% in experiment [6].
With `NC(=S)N/N=C\c1nccc2ccc(N)cc12`, the growth inhibition in experiment [1] is 36%; in experiment [2], -0.8%; in experiment [3], 3.1%; in experiment [4], -46.8%; in experiment [5] it was -5.8%; in experiment [6], 4.9%.
In the case of `CCCCCC(=O)Nc1cc(N)cc(C(=O)O)c1`, the growth inhibition in experiment [1] was 4.25%; in experiment [2], 9.25%; in experiment [3], 9.5%; in experiment [4], -9.6%; in experiment [5], 0.1%; in experiment [6], -14.3%.
Take `NS(=O)(=O)c1cc2c(cc1Cl)NC(Cc1ccccc1)NS2(=O)=O` (stereo unspecified): the growth inhibition in experiment [1] was -20.7%; in experiment [2], -4.55%; in experiment [3], -9.45%; in experiment [4] it was -7.2%; in experiment [5], 0.2%; in experiment [6], 18.4%.
In the case of `Cc1c(Cl)cccc1NC(=O)Oc1ccc(F)cc1Cl`, the growth inhibition in experiment [1] is -1.4%; in experiment [2], -3.1%; in experiment [3], -2.3%; in experiment [4], 7.35%; in experiment [5], 17.6%; in experiment [6], -4.55%.
On to `ClCCOCOc1ccc2ccccc2c1`, for which the growth inhibition in experiment [1] is 29.6%; in experiment [2], 23.9%; in experiment [3], 43.6%; in experiment [4] it was 16.7%; in experiment [5] it was 26.6%; in experiment [6] it was 26.9%.
For `Cc1ccccc1C(=O)c1ccccc1Cc1cccc2ccccc12`, the growth inhibition in experiment [1] is -2.4%; in experiment [2], -10.3%; in experiment [3], -10.2%; in experiment [4] it was 1.1%; in experiment [5] it was 8.95%; in experiment [6] it was -22.9%.
For the molecule `CC1CC(C)C2=NOS3=C2C1=NO3` (stereo unspecified), the growth inhibition was 43.3% in experiment [1]; 16.6% in experiment [2]; 36.1% in experiment [3]; 21.4% in experiment [4]; 28.4% in experiment [5]; 22.9% in experiment [6].
`O=C(Cc1ccccc1)NCO`: the growth inhibition in experiment [1] was 2.95%; in experiment [2] it was 6.35%; in experiment [3], -9.6%; in experiment [4] it was -52.4%; in experiment [5], -3.5%; in experiment [6], 4.6%.
In the case of `Nc1nc(-c2cc(C(c3ccccc3)c3ccccc3)nc(N)n2)cc(C(c2ccccc2)c2ccccc2)n1`, the growth inhibition in experiment [1] was -6.45%; in experiment [2], 13.8%; in experiment [3] it was -24.6%; in experiment [4], 3.45%; in experiment [5], -2.3%; in experiment [6], 9.95%.
On to `Cc1nn(C(=O)c2ccccn2)c(-c2ccccc2)c1N=Nc1ccc(S(=O)(=O)Nc2ncccn2)cc1`, for which the growth inhibition in experiment [1] is 26.4%; in experiment [2], -6%; in experiment [3], 17.9%; in experiment [4], 12.5%; in experiment [5] it was 1.5%; in experiment [6] it was 40.4%.
`Cc1ccc(Nc2nc(=O)[nH]c(=O)[nH]2)cc1N`: the growth inhibition in experiment [1] is -11.7%; in experiment [2], 1.65%; in experiment [3], 20.3%; in experiment [4], 11.7%; in experiment [5] it was 27.1%; in experiment [6], -54.5%.
